# Assay results as given in the supplement of paper PMC7156485.
# ± gives the standard deviation of the averaged measurements.
# System: HCC1569
# Assay: cell number relative to DMSO (% of DMSO); higher = more cells (less growth inhibition / toxicity)
# Details: concentration: 10 µM; 24 h
# How it was run: (§1)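 After 24 h at 37 °C with compounds at 10 µM, in triplicate, HCC1569 and TDF cells were fixed with 3.7% formaldehyde. Immunostaining used a rabbit anti-H1.0 antibody and an AlexaFluor 647 secondary, with DAPI, and six fields per well were imaged at ×10. H1.0 nuclear intensity or cell number is presented as percent of the plate control, from the median of replicates, with HCC1569 values smoothed for positional effects.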
# 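Further: TDF denotes transformed human dermal fibroblasts of mesenchymal origin.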
row,Structure (SMILES),cell number
1,COC(=O)C(N)Cc1ccc(Cl)cc1.Cl (racemic) [DL-p-Chlorophenylalanine methyl ester hydrochloride],97.3
2,COC(=O)[C@H](Cc1ccc([N+](=O)[O-])cc1)NC(=O)c1cccc2ccccc12 [methyl (2S)-2-(1-naphthoylamino)-3-(4-nitrophenyl)propanoate],92.4
3,O=c1[nH]c(=O)n(C2CC(O)C(CO)O2)cc1I (stereo not drawn) [Idoxuridine],103

# System: TDF
# Assay: as above
# Details: concentration: 10 µM; 24 h
# How it was run: as §1
row,Structure (SMILES),cell number
1,CCCCC1=NC2(CCCC2)C(=O)N1Cc1ccc(-c2ccccc2-c2nn[nH]n2)cc1,99.3
2,Nc1nc(=O)c2ncn(COCCO)c2[nH]1 [Acyclovir],104
3,O=C(O)c1cc([N+](=O)[O-])ccc1NCCCc1ccccc1 [5-Nitro-2-(3-phenylpropylamino)benzoic acid],102
4,"CN1C2CCC1CC(NC(=O)c1nn(C)c3ccccc13)C2.O=C(O)C=CC(=O)O (stereo not drawn) [LY-278,584 maleate]",94.8
5,COc1ccc(-c2coc3cc(O)cc(O)c3c2=O)cc1 [Biochanin A],97.4
6,CNC1(C)C2CCC(C2)C1(C)C (stereo not drawn) [Mecamylamine],106
7,C=C1C(=CC=C2CCCC3(C)C2CCC3C(C)CCCC(C)C)CC(O)CC1O (stereo not drawn) [Alfacalcidol],101
8,CN(C)CCCN1c2ccccc2CCc2ccccc21.Cl [Imipramine.HCl],97.4
9,Cc1cc(Nc2ncc3cc(-c4c(Cl)cccc4Cl)c(=O)n(C)c3n2)ccc1F,7.32
10,O=C1N(c2ccccc2)c2ccccc2C1(Cc1ccncc1)Cc1ccncc1 [Linopirdine],112
11,Cl.Cl.Cl.Cl.NCCCNCCCCNCCCN [Spermine tetrahydrochloride],104
12,CCCCCC=CC=C1C(=O)C=CC1CC=CCCCC(=O)O (stereo not drawn) [15d-Prostaglandin J2],102
13,S=C([S-])OC1CC2CC1C1CCCC21.[K+] (stereo not drawn),97.1
14,COc1cccc2c1C(=O)c1c(O)c3c(c(O)c1C2=O)CC(O)(C(=O)CO)CC3OC1CC(N)C(O)C(C)O1.Cl (stereo not drawn) [Doxorubicin.HCl],17.1 ± 3.7
15,CN(C(Cc1ccc(OS(=O)(=O)c2cccc3cnccc23)cc1)C(=O)N1CCN(c2ccccc2)CC1)S(=O)(=O)c1cccc2cnccc12 (stereo not drawn),95.6 ± 12
16,CCc1cc(Cl)c(OC)c(C(=O)NCC2CCCN2CC)c1O.Cl (stereo not drawn) [S-(-)-Eticlopride hydrochloride],110
17,CCCCCC(O)C=CC1C2CC(CO2)C1CC=CCCCC(=O)O (stereo not drawn),107
18,CCCCCCCCCCCCCCCC(=O)OCC=C(C)C=CC=C(C)C=CC1=C(C)CCCC1(C)C [Retinyl palmitate],99.2
19,CC(CS)C(=O)N1CCCC1C(=O)O (stereo not drawn) [Captopril],93.4 ± 4.1
20,"CC1CCC(C(C)(C)O)CC2=C1CCC2C (single isomer, unassigned; (-)) [(-)-Guaiol]",102

row,Structure (SMILES),cell number
1,O=C1Nc2cc(Br)ccc2C1=C1N=c2ccccc2=C1NO [GSK-3 Inhibitor IX],70.1
2,CC(C)C(NC(=O)OCc1ccccc1)C(=O)NC(C=O)Cc1ccccc1 (stereo not drawn),96.2
3,O=C(O)CCCc1c[nH]c2ccccc12 [Indole-3-butyric acid],99
4,COC(=O)c1ccc(O)c2[nH]c3c(C=O)c(O)cc(=O)c-3nc12 [Lomofungin],117
5,CCS(=O)(=O)CCn1c([N+](=O)[O-])cnc1C [Tinidazole],104
6,NC(=O)c1cccc(N)c1 [3-aminobenzamide],102
7,CNC1C(O)C(NC)C2OC3(O)C(=O)CC(C)OC3OC2C1O.Cl.Cl (stereo not drawn) [Spectinomycin.2HCl],106
8,CN(C)CCOC(c1ccccc1)c1ccccc1.Cl [Diphenhydramine hydrochloride],105
9,C(=Cc1ccccc1)CN1CCN(C(c2ccccc2)c2ccccc2)CC1 [Cinnarizine],74.1
10,CC(C=CC1=C(C)CCCC1(C)C)=CC=CC(C)=CC(=O)O [Retinoic acid],102
11,COc1ccc(-c2cc(=O)c3ccc(O)cc3o2)cc1 [Pratol],87.4
12,CC(=O)O.O=C(O)c1ccc2c3c1cccc3c(=O)n1c3ccccc3nc21,89.6
13,CC1COc2c(N3CCN(C)CC3)c(F)cc3c(=O)c(C(=O)O)cn1c23 (stereo not drawn) [Ofloxacin],101 ± 5.3
14,CC=CC(=O)N(CC)c1ccccc1C [Crotamiton],98.5
15,O=C1Cc2c([nH]c3ccc(Br)cc23)-c2ccccc2N1 [Kenpaulone],97.7
16,O=P(O)(O)C(O)(Cc1cccnc1)P(=O)(O)O [Risedronic acid],103
17,COC(=O)C(Cc1ccc(OCCn2c(=O)sc3cc(C(=O)c4ccccc4)ccc32)cc1)C(=O)OC,91.8
18,COC(=O)C(N)Cc1ccc(Cl)cc1.Cl (racemic) [DL-p-Chlorophenylalanine methyl ester hydrochloride],92.3
19,COC(=O)[C@H](Cc1ccc([N+](=O)[O-])cc1)NC(=O)c1cccc2ccccc12 [methyl (2S)-2-(1-naphthoylamino)-3-(4-nitrophenyl)propanoate],95
20,O=c1[nH]c(=O)n(C2CC(O)C(CO)O2)cc1I (stereo not drawn) [Idoxuridine],100
